Here are results for 89 compounds from PubChem BioAssay AID463173 (ICCB-Longwood Screening Facility, Harvard Medical School, 2010).

Out of some 52,000 compounds screened, about 4,300 (8.3%) were called active. Many of the other results were omitted from the sample, so actives are more common in it than they were. Unmarked numbers belong to inactive results. No stated cut-off is given here; in the data, active means survival mostly below about 52% (no sharp cut-off); inactive means mostly above about 56%.

In the assay the test system is DeltatarO mutant. Briefly: S. aureus survival, RN4220 and DeltatarO strains – OD600, teichoic acid synthesis inhibitors, primary screen (AID 463173). To be noted: S. aureus RN4220 wild type/DeltatarO growth, OD600, 18 h, hits give low values, screened at 18.75 µg/mL (by protocol).
Take `CCCSc1oc(-c2cccs2)nc1S(=O)(=O)c1ccc(C)cc1`: the survival is 41%.
Under `COc1ccc(C)cc1NC(=O)C1COc2ccccc2C1` (centres undefined) stands 83%; under `CCn1c(CNC(=O)C23CC4CC(CC(C4)C2)C3)nnc1SCC(=O)Nc1ccccc1`, 66%.
Regarding `CC(C)c1ccc(C(=O)Nc2cccc3cccnc23)cc1`, the survival is -1% (active).
For `CCOC(=O)CSc1nc2cc3c(cc2c(=O)n1CCCC(=O)NCCc1ccc(OC)c(OC)c1)OCO3`, the survival is -2% (active).
Under `Cc1ccc(NC(=O)NCCOCCn2c(=O)oc3ccccc32)cc1C` stands 86%; under `Cn1c(=O)[nH]c(=O)c2c1nc(CN1CCN(c3ccccc3F)CC1)n2Cc1ccc(F)cc1`, 122%; under `O=C(NCC1CCCO1)C1CC(c2ccccc2O)=NO1` (centres undefined), 91%.
Under `CC(=O)Nc1ccc(S(=O)(=O)N2CCC(C)CC2)cc1` stands 96%; under `Cc1ccc(-c2nc3ccccn3c2Nc2c(C)cccc2C)o1`, -2% (active); under `COc1ccc(CCNC(=O)CN(c2ccccc2)S(=O)(=O)N(C)C)cc1OC`, 62%.
Under `Cc1ccc(C(=O)N2CC(=O)Nc3ccc(Br)cc3C2c2ccc(F)cc2)cc1C` (centres undefined) stands 66%; under `Cc1ccc(-c2csc(NC3OC(=O)c4c#cccc43)n2)cc1` (centres undefined), 94%.
As to `CCc1cccc(NC(=O)c2c(N3CCCC3=O)c3cc(C)ccc3n2C)c1`, the survival is 74%.
Next, `Cn1c(NCCN)nc2c1c(=O)n(Cc1ccccc1)c(=O)n2C`: 50%; `Cc1ccccc1NC(=O)CCC(=O)N1CC(C)Sc2ccccc21` (centres undefined): 64%.
Under `COc1ccc(-c2cc(C(=O)N3CCN(c4ccccc4)CC3)no2)cc1` stands 77%; under `O=c1c2cccnc2n(Cc2ccccc2F)c(=O)n1Cc1ccccc1Cl`, 62%; under `COc1ccccc1CNC(=O)c1cc(S(=O)(=O)N2CCCCCC2)cn1C`, 113%.
On to `Cc1cccc(OCCn2nnc3sc4c(c3c2=O)CCCC4)c1`, for which the survival is 65%.
Under `Cc1c(C(=O)Nc2ccc(Br)cc2F)oc2ccc(S(=O)(=O)N3CCC4(CC3)OCCO4)cc12` stands 81%; under `CCOC(=O)c1ccc(NC(=O)CSc2nccn2Cc2ccc(OC)cc2)cc1`, 79%; under `O=C(C1CC1)N1CCN(c2nc3ccc(F)cc3s2)CC1`, 117%.
Turning to `O=C(Cn1cc(C(=O)C(F)(F)F)c2ccccc21)N1CCCCCC1`, the survival was 56%.
Next, `COc1ccc(-c2nc(CSc3nncn4c3cc3oc(C)cc34)c(C)o2)cc1`: 56%; `COc1ccc(NC(=O)N2CCc3c(sc4c3CCCC4)C2c2ccccc2OC)cc1` (centres undefined): 54% (active); `COc1cc2nc(NCC(C)c3ccccc3)n3nc(-c4ccccc4)nc3c2cc1OC` (centres undefined): 61%.
Regarding `Cc1ccc2nc(-c3ccc(Cl)c(NC(=O)COc4cccc(C)c4C)c3)oc2c1`, the survival is 48% (active).
Under `O=C(Cc1ccc(NC(=O)N2CCCCc3ccccc32)cc1)Nc1ccccc1Br` stands 73%.
Under `Cc1ccc(NC(=O)Cn2c(=O)ccc3cc(S(=O)(=O)N4CCC(C)CC4)ccc32)cc1Cl` stands 74%.
Consider `COc1ccc(-c2nn(-c3cccc(F)c3)c3c2cnc2cc(OC)c(OC)cc23)cc1`, for which the survival was 67%.
Next, `COC(=O)c1ccccc1NC(=O)Cn1c(=O)n(CCCCC(=O)NCc2ccc3c(c2)OCO3)c(=O)c2ccccc21`: 67%.
Under `COc1cccc(C2=CC(c3ccccc3F)n3ncc(C(=O)Nc4ccc(F)cc4)c3N2)c1` (centres undefined) stands 72%.
Next, `CCCCN(CC)CCNC(=O)C1CCCN(S(=O)(=O)c2cccc3nsnc23)C1` (centres undefined): 117%.
For `CCOc1ccc(NC(=O)C2CC(=O)N(c3ccc(C(C)C)cc3)C2)cc1` (centres undefined), the survival was 91%.
As for `CCC1CCCCN1CCCNC(=O)c1ccc2c(c1)sc1nc(-c3ccc(F)cc3)cn12` (centres undefined), the survival was 14% (active).
With `CCCNC(=O)c1c(O)c2ccccc2n(C)c1=O`, the survival is 93%.
Next, `CCN(Cc1ccccc1)C(=O)CN1C(=O)COc2ccc(S(=O)(=O)N3CCCCCC3)cc21`: 95%; `Cc1ccc(Nc2nc3nonc3n3cnnc23)cc1Cl`: 70%; `Cc1ccc(NCc2cc3cc4c(cc3n(CC(=O)Nc3ccc(F)cc3F)c2=O)OCCO4)cc1`: 70%.
Next, `CCOC(=O)c1c(NC(=O)COc2ccc(OC)cc2)sc(C(=O)N(CC)CC)c1C`: 3% (active); `COc1ccc(-c2nc3ccccc3n2Cc2ccc(C(C)C)cc2)cc1`: 4% (active).
Under `Cc1ccc(NC(=O)c2ccc(NC(=O)N3CCSc4ncccc43)cc2)cc1Cl` stands 109%.
For `COc1ccc(NC(=O)Cn2c(=O)n(CCc3ccccc3)c(=O)c3sc4ccccc4c32)cc1`, the survival was 76%.
Next, `Cc1ccc2nc(N(Cc3cccnc3)C(=O)CCS(=O)(=O)c3ccccc3)sc2c1`: 67%.
Next, `COc1ccc(CN(Cc2ccco2)c2cnc(S(C)(=O)=O)nc2C(=O)Nc2ccc(C)c(C)c2)cc1`: 44% (active).
Under `CN1C(C(=O)c2ccccc2)=C(NC(=O)c2ccccc2Br)c2ccccc2S1(=O)=O` stands 63%; under `CCCCC(CC)CNC(=O)CN(C)S(=O)(=O)c1ccc2c(c1)c(=O)n(C)c(=O)n2C` (centres undefined), 73%; under `N=C(N=Nc1c(O)n(Cc2ccccc2)c2ccccc12)SCC(=O)Nc1ccccc1`, 23% (active).
For `O=C(Nc1ccccc1C(=O)N1CCOCC1)C1COc2ccccc2O1` (centres undefined), the survival is 95%.
Next, `COc1cccc(Cn2c(=O)n(CCc3ccccc3)c(=O)c3c2c2cc(OC)ccc2n3C)c1`: 81%; `CCOC(=O)c1c(C)oc2c1c(O)c(N=O)c1ccccc12`: 18% (active); `Cc1ccc(NC(=O)Cn2c(=O)n(Cc3ccc4c(c3)OCO4)c(=O)c3ccc(C(=O)NC4CCCCC4)cc32)c(C)c1`: 100%.
Next, `Cc1cccc(NC(=O)CSc2nc(-c3ccccc3Cl)nc3c2Cc2c(CO)cnc(C)c2O3)c1C`: 117%.
Under `Cc1cccc(C)c1NC(=O)CSc1nc2ncccc2o1` stands 79%.
As for `COc1ccc(OC)c(/C=N/c2ncn[nH]2)c1`, the survival was 101%.
As to `CCOC(=O)c1c(NC(=O)c2ccc(OCC)c(Br)c2)sc2c1CCCC2`, the survival was 74%.
Under `O=C(NCc1ccc(F)cc1)c1cc2n(n1)CCCN(Cc1ccc(F)cc1)C2=O` stands 64%.
Next, `Cc1cccc(C)c1Nc1c(-c2ccccc2Cl)nc2cnccn12`: 97%.
Under `COc1ccc(C2(C(=O)N3CCCC3)CCCC2)cc1OC` stands 89%.
With `Cc1cc2oc(C(=O)Nc3cccc(-c4nc5ccccc5o4)c3)c(C)c2cc1Cl`, the survival was 80%.
Take `C1CCC(N2CCC(N3CCCCC3)CC2)CC1`: the survival is 91%.
Next, `CCOc1ccccc1CNC(=O)c1cccc(NC(=O)c2nsc3ccccc23)c1`: 88%; `COc1ccc(N2CCN(C(=O)CN3C(=O)CSc4c3c(C)nn4-c3ccccc3)CC2)cc1`: 79%.
`CCOc1ccccc1NC(=O)C(=O)NCC(c1cccnc1)N1CCN(c2ccccc2)CC1` (centres undefined): the survival was 54%.
On to `O=C(Cc1ccc(-c2ccccc2)cc1)NCCS(=O)(=O)N1CCN(c2ccccc2)CC1`, for which the survival is 122%.
Next, `CCOc1ccc(CCNc2ncnc3onc(-c4ccc(Cl)cc4)c23)cc1`: 76%.
Under `Cc1c(C(=O)N(Cc2cccc(F)c2)C2CCS(=O)(=O)C2)oc2cc(Br)ccc12` (centres undefined) stands 63%.
Next, `O=C(NCc1ccccc1Cl)c1ccc(CS(=O)(=O)c2ccc(Br)cc2)o1`: 127%; `COc1cc(-c2nc3nc[nH]n3c2Nc2ccc(C(C)C)cc2)ccc1O`: 70%; `O=C(NCCc1ccc(Cl)cc1)c1cc2c(s1)-c1ccccc1OC2`: 61%.
`CC1(C)CC(=O)C=C(NCC2CCNCC2)C1`: the survival is 95%.
Under `COc1ccc(-c2noc(-c3ccc(N4CCN(C)CC4)c([N+](=O)[O-])c3)n2)cc1OC` stands 50%; under `COc1ccccc1-c1nc(SCC(=O)NCc2ccc(C)cc2)c2c(=O)n(C)c(=O)n(C)c2n1`, 69%; under `CCOCCc1nnc(NC(=O)C(=O)c2cc(C)n(-c3cccc(C)c3)c2C)s1`, 65%.
Under `CCOc1ccc(-n2c(=O)c3c(C)c(C)sc3n(CC(=O)N3CCC(C)CC3)c2=O)cc1` stands 71%; under `COc1ccc(N(C)C(=O)c2cn(C)c(=O)c3cc(OC)c(OC)cc23)cc1`, 177%; under `CCCCc1ccc(NC(=O)c2ccc3c(c2)CCN3S(=O)(=O)c2ccccc2)cc1`, 53%.
Under `O=C(Cn1cccc1C(=O)c1ccccc1)NCc1ccc(Cl)cc1` stands 98%.
With `O=C(NC1CC(=O)N(c2ccc(F)cc2)C1)c1ccc(S(=O)(=O)N2CCCCC2)cc1` (centres undefined), the survival is 75%.
For the compound `CCOC(=O)c1ccc(NC(=O)CCc2c(C)nc3c(c(C)nn3C(C)(C)C)c2C)cc1`, the survival was 55% (active).
`CCN(CC)CCNC(=O)c1cc(-c2ccc(Br)s2)nc2ccccc12`: the survival was 28% (active).
Next, `COc1ccc(-c2noc(CN3CCN(c4cccc(Cl)c4)CC3)n2)cc1`: 13% (active).
`CCN(c1ccccc1)S(=O)(=O)c1nnc(NC(=O)COc2ccccc2F)s1`: the survival was 31% (active).
Next, `CC(Oc1ccccc1F)C(=O)NCC1(N2CCOCC2)CCCCC1` (centres undefined): 61%; `C=C(C)CSc1nc2sc3c(c2c(=O)n1CCCC)CCCC3`: -3% (active); `O=C(Nc1c(C(=O)Nc2ccc(F)cc2)oc2ccccc12)c1cc2ccccc2o1`: 47% (active).
Next, `Cc1ccc(NC(=O)c2ccco2)c(OCc2cc(=O)n3cc(C)sc3n2)c1`: 102%; `Cc1ccc(-c2nc(NC(=O)CSc3cc(C)c4ccccc4n3)ns2)cc1`: 65%.
